Screening results as filed in PubChem BioAssay.
This excerpt belongs to a sample that is enriched for hits.
BL2 CD40 inh – CD40 pathway inhibition in BL2 cells. BL2 NF-kB luciferase reporter, CD40L-induced, 4 h. inhibition, % at 10 µM. 83,000 tested, 0.94% active;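 active = mean inhibition of at least 50% with a set share of replicates also reaching that level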;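 also: 0% = neutral control wells and 100% = IKK inhibitor VII at 50 µM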
* hit, by the source's call; [ ] = dose if it differs, or a comment.

SMILES	BL2 CD40 inh
COc1ccc(S(=O)(=O)N(C)C[C@H]2Oc3ccc(NC(=O)Nc4ccc(C(F)(F)F)cc4)cc3C(=O)N([C@@H](C)CO)C[C@@H]2C)cc1	74*[25 µM]
O=C(Nc1nc2nc(-c3ccccc3)cc(-c3ccccc3)n2n1)c1ccco1	27
CSc1nc2ccccc2s1	2
C[C@@H]1CN([C@@H](C)CO)C(=O)c2cc(NC(=O)Nc3ccc(F)cc3)ccc2O[C@@H]1CN(C)S(=O)(=O)c1ccc(Cl)cc1	14
N#C[C@H]1[C@@H](c2ccc(C#Cc3ccccc3F)cc2)[C@@H](CO)N1C(=O)C1CC1	32
COc1ccc(C#Cc2ccc([C@H]3[C@H](CO)N4C(=O)CN(C(=O)c5ccc(F)cc5)C[C@@H]34)cc2)cc1	-4[25 µM]
CC(=O)N1[C@H](CO)[C@H](c2ccc(-c3cccc(F)c3)cc2)[C@H]1CNC(=O)C1CC1	1
Cc1nc2sccn2c(=O)c1CCN1CCC(=C(c2ccc(F)cc2)c2ccc(F)cc2)CC1	27*
O=C(C[C@@H]1CC[C@H](NC(=O)Nc2ccc(C(F)(F)F)cc2)[C@@H](CO)O1)NCc1cccc(F)c1	2[25 µM]
O=C(COC(=O)c1ccc(OC(F)F)cc1)Nc1ccc2c(c1)OCCO2	-6
N#C[C@@H]1[C@H](c2ccccc2)[C@H](CO)N1C(=O)Cc1ccccn1	7
COc1ccc(-c2cnc3n2CCCCC3)cc1	2
O=C(NC1CCCCC1)N1CC(=O)N2[C@H](CO)[C@H](c3ccc(-c4cccnc4)cc3)[C@H]2C1	-11
CN(C)CC(=O)Nc1ccc2c(c1)C(=O)N(C)[C@H]1CC[C@H](CC(=O)Nc3cccc(Cl)c3)O[C@@H]1CO2	4[25 µM]
CCOC(=O)c1cc(-c2cccs2)[nH]n1	-11
O=C(NCC[C@@H]1CC[C@H](NC(=O)c2ccncc2)[C@@H](CO)O1)Nc1ccc(Cl)cc1	-7[25 µM]
CNC[C@H]1OCCCC[C@@H](C)Oc2ccc(NS(=O)(=O)c3ccc(F)cc3)cc2C(=O)N([C@@H](C)CO)C[C@H]1C	-11[25 µM]
C[C@H](O)C#Cc1ccc([C@H]2[C@@H](CO)N3CCCCN(CC4CCOCC4)C[C@@H]23)cc1	7
O=C(C[C@@H]1CC[C@H](NS(=O)(=O)c2ccccc2F)[C@H](CO)O1)NCCCN1CCOCC1	4[25 µM]
CC(=O)Nc1ccc2c(c1)CC(=O)N(C)C[C@@H](C)[C@@H](CN(C)C(=O)OC(C)(C)C)O2	5
CNC(=O)c1cc2c(s1)CCCCCC2	5
COc1ccc2c3c(n(C)c2c1)[C@@H](CO)N(C(=O)Nc1ccc(F)cc1)CC31CCN(C(=O)Nc2c(C)noc2C)CC1	18[25 µM]
CC(=O)c1cc(-c2ccccc2)n(CCC(=O)NC2CCCCCCC2)c1C	2
O=C(c1ccncc1)N1C[C@H]2[C@@H](c3ccccc31)[C@H](CO)N2C(=O)CN1CCOCC1	-3[25 µM]
Cc1ccc(-c2nc(N/N=C/c3ccncc3)c3ccccc3n2)cc1	53*
SMILES	BL2 CD40 inh
CC1(C)CC(=O)C/C(=N/Nc2nc3ccccc3s2)C1	50*
CNC[C@H]1Oc2ccccc2C(=O)N(C)C[C@H]1C	-4
Cc1cc(C(=O)COC(=O)c2ccccc2O)c(C)n1Cc1cccs1	108*
CC(=O)NC[C@@H]1[C@H](c2ccccc2)[C@H](CO)N1C(=O)Cc1cccnc1	-11[25 µM]
COc1ccc(C(=O)NCC(=O)NCCc2c[nH]c3ccccc23)cc1OC	17
COc1ccccc1-c1ccc([C@H]2[C@H](C#N)N[C@@H]2CO)cc1	-24[25 µM]
COc1ccc(C(=O)Nc2ccc(NC(C)=O)cc2)cc1S(=O)(=O)N1CCCC1	-1
N#C[C@H]1[C@H](c2ccc(C#Cc3ccccc3F)cc2)[C@@H](CO)N1C(=O)c1cccnc1	70*[25 µM]
CN1C(=O)c2cc(NC(=O)Nc3ccccc3Cl)ccc2OC[C@H]2O[C@H](CC(=O)NCCCN3CCOCC3)CC[C@@H]21	-1[25 µM]
CNC[C@H]1Oc2ccc(N(C)C)cc2CC(=O)N(C)C[C@@H]1C	-9
CC(C)[C@H]1C(=O)N[C@@H](c2ccc(F)cc2)CC=CC[C@H](C)Oc2ccccc2C(=O)N1C (mixture of isomers)	20[25 µM]
COc1ccc(CN(C)C[C@@H]2OCCCC[C@@H](C)Oc3ccc(NC(=O)C4CCCCC4)cc3C(=O)N([C@@H](C)CO)C[C@@H]2C)cc1	-6[25 µM]
COc1ccccc1-c1ccc([C@@H]2[C@@H](CO)N(C(=O)CN(C)C)[C@H]2C#N)cc1	6[25 µM]
CC(=O)Nc1cccc2c1O[C@@H](CN(C)C(=O)OC(C)(C)C)[C@@H](C)CN(C)C2=O	-9
O=C(c1ccc(F)cc1)N1CC(=O)N2[C@@H](CO)[C@H](c3ccc(C#CC4CCCC4)cc3)[C@@H]2C1	-2
Cn1nnnc1SCC(=O)N1N=C(c2cccs2)CC1c1cccs1 (configuration not stated)	-29
O=C(Nc1ccc(C(F)(F)F)cc1)N1C[C@@H]2N[C@H](C1)C2c1ccc(/C=C/c2ccccc2)cc1 (some centres not stated)	45
CC(=O)N1CC2(C1)[C@H](c1ccc(-c3cccc(C#N)c3)cc1)[C@H](CO)N2CCC(F)(F)F	16[25 µM]
O=C1CCC(=O)N[C@@H](c2ccccc2)C/C=C\CCN1	3[25 µM]
Cc1cccnc1Nc1ncnc(N)c1[N+](=O)[O-]	3
C[C@@H]1CCCCO[C@H](CN(C)C(=O)c2ccncc2)[C@H](C)CN([C@H](C)CO)C(=O)c2cc(NS(=O)(=O)c3cccs3)ccc2O1	1[25 µM]
O=C(Nc1ccc(Cl)c(Cl)c1)N[C@H]1CC[C@@H](CCn2cc(C3CCCC3)nn2)O[C@H]1CO	-2
Cc1cccc(-n2ncc3c(N4CCOCC4)ncnc32)c1	78*
CO[C@@H]1CN(C)C(=O)c2ccc(NC(=O)C3CC3)cc2OC[C@@H](C)N(Cc2cccnc2)C[C@H]1C	-7
CO[C@@H]1CN(C)C(=O)c2cc(NC(=O)Nc3cccc(Cl)c3)ccc2OC[C@H](C)N(C(=O)Nc2c(C)noc2C)C[C@@H]1C	3[25 µM]
SMILES	BL2 CD40 inh
CCCCCCCC[n+]1cccc2c3ccccc3ccc21	93*
COc1cccc(-c2ccc(C3[C@H]4CNC[C@@H]3N4Cc3cncnc3)cc2)c1 (some centres not stated)	-6[25 µM]
O=C(OCC(=O)N1CCN(c2ccccc2)CC1)c1ccccc1NCCO	35*
CN(C)CC1CCC/C(=C\c2ccc(OC(=O)/C=C/c3ccccc3)cc2)C1=O (configuration not stated)	3
C[C@H](CO)N1C[C@H](C)[C@H](CN(C)C(=O)C2CCOCC2)Oc2ncc(C#CCc3ccccc3)cc2C1=O	64*[25 µM]
COc1cc(OC)c(OC)cc1/C=C/c1ccnc2ccccc12	-1
COc1ccccc1C(=O)COC(=O)c1cccs1	-58
O=C1[C@@H](Cc2ccc(F)cc2)CCn2cc(nn2)COC[C@H]2CCCN12	-9[25 µM]
C[C@H](CO)N1C[C@H](C)[C@H](CN(C)S(=O)(=O)c2cccc(F)c2)OCc2ccccc2-c2c(n(C)c3ccccc23)C1=O	-3
COc1ccc(CNC(=O)c2noc3c2CCCCC3)cc1	-55
c1ccc(-c2noc(-c3ccco3)n2)nc1	-71
CC(=O)N(C)C[C@@H]1Oc2ccc(NS(C)(=O)=O)cc2C(=O)N(C)C[C@H]1C	7
O=C(Nc1nc2c(s1)CCCC2)Oc1ccccc1	-32
CS(=O)(=O)c1ccc(Cl)c(C(=O)OCC(=O)NC2CCCCCCC2)c1	21
Cc1noc(C)c1S(=O)(=O)N(C)C[C@H]1OCc2ccccc2-c2c(n(C)c3ccccc23)C(=O)N([C@@H](C)CO)C[C@H]1C	65*[25 µM]
